{
  "source": "PubChem BioAssay (NCI)",
  "note": "This is part of a sample that, as a whole, favours compounds with a hit. Of some 83,000 tested, about 20% had one in any assay.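 Activity criterion: percent growth below 10, measured after cells in 96-well plates were exposed to a single compound concentration for 48 hours.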 A number with no mark means an inactive call. Activity calls are given as the source filed them.",
  "data": [
    {"test_system": "MDA-MB-468 breast", "test": "NCI-60 one-dose screen, 48 h (100 = growth as untreated, 0 = no growth, -100 = all killed)", "conditions": "10 µM unless noted", "values": [
      {"smiles": "ClC(Cl)c1nc(-c2ccccc2)n2nc(-c3ccccc3)cc2n1", "growth": "-52.3% (active)"},
      {"smiles": "Cc1oc2nc[nH]c(=O)c2c1C(=O)/C=C/c1ccc(Br)cc1", "growth": "-55.4% (active)"},
      {"smiles": "Cc1ccc(NCCNCC(O)CO)c2c(=O)c3ccccc3sc12", "note": "(stereo not given)", "growth": "-46.4% (active)"},
      {"smiles": "COc1cc(C2CC(C3C(=O)N(C)C(=O)N(C)C3=O)=NN2C=O)cc(OC)c1OC", "note": "(stereo not given)", "growth": "103%"},
      {"smiles": "N#CC1=C(N)Oc2ccc3ccccc3c2C1c1ccccc1Cl", "note": "(stereo not given)", "growth": "31.1%"},
      {"smiles": "O=C(Nc1ccc(Oc2ccc(F)cc2)c(Cl)c1)c1cnccn1", "growth": "31.8%"},
      {"smiles": "O=S1(=O)NCCCN1CCNc1nccc(-c2c(-c3cccc(O)c3)nc3sccn23)n1", "growth": "78.8%"},
      {"smiles": "O=C(O)CCCCSc1ncnc2nc[nH]c12", "growth": "96%"},
      {"smiles": "CCCC(C)c1cc(Cc2cc(Cl)cc(Cl)c2O)c(O)c(Cc2cc(Cl)cc(Cl)c2O)c1", "note": "(stereo not given)", "growth": "-1.2% (active)"},
      {"smiles": "O=C(CCl)Nc1ccccc1SCc1cc(Cl)cc2c1OCOC2", "growth": "51.6%"},
      {"smiles": "ClCCOCCOc1ccc(C2CCCCC2)cc1", "growth": "91.2%"},
      {"smiles": "O=C1c2c(c3c4ccc(Br)cc4oc3c3[nH]c4ccccc4c23)C(=O)N1O", "growth": "45.3%"},
      {"smiles": "Cc1ccccc1C(c1ccccc1)c1ccccc1C", "growth": "50.3%"},
      {"smiles": "COC(=O)c1nc(-c2ccccc2)oc1S(=O)(=O)NCC(c1ccc(Cl)cc1)N1CCOCC1", "note": "(stereo not given)", "growth": "29.9%"},
      {"smiles": "Cc1ccc2c(c1)ncn2-c1ncnc2c1CC(C)c1ccccc1N2C", "note": "(stereo not given)", "growth": "38%"},
      {"smiles": "CN(C)c1ccc(-c2ccc(-c3ccc(C(=N)N)c(F)c3)s2)cc1", "growth": "-83.6% (active)"},
      {"smiles": "CS(=O)(=O)Nc1cncc(-c2ccc3ncnc(Nc4ccc(F)c(Cl)c4)c3c2)c1", "growth": "-30.3% (active)"},
      {"smiles": "Cn1ccnc1C(=O)/C=C/c1ccc(CC(=O)NC2CCCCC2)cc1", "growth": "-6.65% (active)"},
      {"smiles": "O=[N+]([O-])c1ccc(Oc2ccccc2Cl)c([N+](=O)[O-])c1", "growth": "64.2%"},
      {"smiles": "CCCCCCNC(=O)Nc1ncnc2c1ncn2-c1ccccc1", "growth": "105%"},
      {"smiles": "CCN(CC)CCOC(=O)c1ccc(N=Nc2ccc(O)c(OC)c2)cc1", "growth": "94%"},
      {"smiles": "Cc1cc(N=O)cc(C(C)(C)C)c1O", "growth": "91%"},
      {"smiles": "CCCCOc1nc2ccc(C)cc2cc1/C=C/C(=O)/C=C/c1ccc2c(c1)OCO2", "growth": "95.9%"},
      {"smiles": "CC1(C)C(N)=Nc2cc(OCCCCN3Cc4ccccc4C3)c(OCC3CC3)cc21", "growth": "42.2%"},
      {"smiles": "CCCCCCCCO", "growth": "98.9%"},
      {"smiles": "O=C(Cn1cc(CN2C(=O)c3ccc([N+](=O)[O-])cc3C2=O)nn1)Nc1ccccc1Br", "growth": "111%"},
      {"smiles": "Nc1cccc2c1C(=O)c1cccc(NC(=O)c3ccccc3)c1C2=O", "growth": "10.6%"},
      {"smiles": "O=C1c2ccccc2C(=O)c2c1ccc1[nH]c(CCl)nc21", "growth": "-28.6% (active)"},
      {"smiles": "O=C(Nc1cccc(-n2cc(-c3ccncc3)c(-c3cc(O)cc(Cl)c3)n2)c1)Nc1ccc(Cl)c(Cl)c1", "growth": "-1.88% (active)"},
      {"smiles": "O=C1[C@@H]2Cc3c([nH]c4ccccc34)[C@H](c3c(Cl)cccc3Cl)N2C(=O)CN1C1CCN(Cc2ccccc2)CC1", "growth": "-33.4% (active)"},
      {"smiles": "CSc1nn(-c2ccccc2)c2ncnc(Oc3ccc(C)cc3)c12", "growth": "93.2%"},
      {"smiles": "Cc1ccc(CSc2nc(-c3ccc(Cl)cc3)c(C#N)c(N3CCOCC3)n2)cc1", "growth": "84%"},
      {"smiles": "CN1C(=O)NC(c2ccc(Cl)cc2)(c2ccc(Cl)cc2)C1=O", "growth": "104%"},
      {"smiles": "O=C(CCN1CCCC1)Nc1ccc2c(Nc3ccc(F)cc3)c3ccccc3nc2c1", "growth": "-66.6% (active)"},
      {"smiles": "C#Cc1cccc(Nc2ncnc3cc(NC(=O)CCl)ccc23)c1", "growth": "-60.8% (active)"},
      {"smiles": "Oc1ccc(CNNc2ccnc3c(O)cccc23)c2cccnc12", "growth": "64.3%"},
      {"smiles": "Oc1c(Cl)cc(Cl)c2ccc(CN3CCNCC3)nc12", "growth": "34.4%"},
      {"smiles": "NC(=S)Nc1cccc(O)c1", "growth": "101%"},
      {"smiles": "N#Cc1cnn(C(=O)c2nn(-c3ccc(Cl)cc3)cc2O)c1N", "growth": "32.1%"},
      {"smiles": "COc1cc2cc(Oc3ccc(NC(=O)Nc4ccc(F)c(C(F)(F)F)c4)cc3)c(C)nc2cc1OCCN1CCCCC1", "growth": "71.3%"}
    ]}
  ]
}
